# Shown are actives, neighbours in structure and some others; about 7.1% of the full set was active somewhere.
# M1 agonist – agonists of M1 muscarinic receptor; CHO-M1 cells, Fluo-4 calcium fluorescence, agonist mode; hits give high values; 3% of 64,000 active; B-score at 10 µM;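 active = fluorescence rise, raw or as B-score row- and column-corrected plate score, outside the 99.7% band of its plate's samples, either direction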
# M1 antagonist – M1 muscarinic receptor (rat) antagonism; 3.4% of 64,000 active; CHO-M1 cells, Fluo-4 calcium, ACh EC80 antagonist mode; hits give low values; B-score at 10 µM; P08482;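 active = calcium fluorescence response, raw or row-and-column corrected B-score, differing from the plate sample mean either way at a set confidence level, mostly lower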
# Target sequence (P08482 whole entry, looked up): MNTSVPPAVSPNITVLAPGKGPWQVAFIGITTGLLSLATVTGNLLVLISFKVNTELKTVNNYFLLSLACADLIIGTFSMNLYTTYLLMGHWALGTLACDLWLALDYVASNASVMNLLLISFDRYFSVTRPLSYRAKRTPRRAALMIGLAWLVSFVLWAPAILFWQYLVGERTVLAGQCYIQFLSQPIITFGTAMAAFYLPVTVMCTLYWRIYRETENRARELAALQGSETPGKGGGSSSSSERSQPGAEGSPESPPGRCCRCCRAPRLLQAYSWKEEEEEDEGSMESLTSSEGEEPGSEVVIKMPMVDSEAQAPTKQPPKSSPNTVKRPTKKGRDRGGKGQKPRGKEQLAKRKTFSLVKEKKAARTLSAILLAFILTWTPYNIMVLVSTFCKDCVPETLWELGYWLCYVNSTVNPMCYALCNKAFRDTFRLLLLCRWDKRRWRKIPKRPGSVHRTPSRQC
# Pyk2 oligo antag – Pyk2 (human) oligomerization antagonism; Q293 cells, Pyk2 FERM NanoBiT luminescence; hits give low values; z-score (the deposit names both 25 µM and 10 µM); 0.83% of 99,000 active; AID 1347419;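 active = Z-score of -3 or lower, scaled per plate to the spread of control and sample wells; inactive = z-score above -3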;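 note: negative z-score means lost luminescence so less FERM oligomerization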
# Cav3 T inh – human Cav3.2 channel inhibition, primary screen; 4% of 100,000 active; Cav3.2-expressing cells, Fluo-4 calcium fluorescence FDSS; hits give low values; AID 449739; B-score at 10 µM;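 active = single-dose well whose peak fluorescence ratio is a statistical outlier from its plate by either plate-standardised score or position-corrected B-score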
# M1 ag confirm – rat M1 muscarinic agonism, confirmation; fluorescence change (max-min) at 10 µM; 19% of 1,700 active; CHO-M1 cells, Fluo-4 calcium fluorescence, agonist mode; actives lie on both sides; shares compounds with M1 agonist;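 active = fluorescence change differs from the solvent-only DMSO control mean at a set confidence level in both duplicate runs; inconclusive = differs from solvent-only control mean in just one of two runs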;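 note: an EC20 dose of acetylcholine follows compound addition during the same imaging run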
# M4 agonist ctr – activates rat M4 receptor in counter-screen for M1 agonists; AID 1741; fluorescence change (max-min) at 10 µM; shares compounds with M1 agonist; 9% of 1,700 active; CHO M4/Gqi5 cells, Fluo-4 calcium fluorescence, agonist mode; actives lie on both sides;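 active = fluorescence change differing from the plate's solvent-only control wells at 99.7% confidence in both duplicates, whether higher or lower; inconclusive = differs from solvent controls in only one of two duplicates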
# A number is an active result; – = inactive; ? = inconclusive; · = no result given.
SMILES,M1 agonist,M1 antagonist,Pyk2 oligo antag,Cav3 T inh,M1 ag confirm,M4 agonist ctr
C=CCOC(=O)COc1ccc2c(C)c(CC)c(=O)oc2c1,–,–,–,–,·,·
Cn1c(C(=O)Nc2ccc3c(c2)OCCO3)cc2c(=O)n(C)c3ccccc3c21,4.58,–,·,–,–,–
CCCCn1c(=NC(=O)c2cccnc2)c(C(=O)OCC)cc2c(=O)n3ccccc3nc21,8.8,–,–,–,-33,?
CC(=O)Nc1cccc(NC(=O)c2c(-c3ccccc3Cl)noc2C)c1,–,–,–,–,·,·
Clc1ccc(SCCn2ccnc2)cc1,–,–,–,–,·,·
O=C(Nc1nc2c(Cl)ccc(Cl)c2s1)c1ccco1,–,–,·,–,·,·
COc1cccc(N2CCN(C(=S)Nc3cccc(C)c3)CC2)c1,·,·,–,–,·,·
O=C(c1ccc(CS(=O)(=O)c2c(Cl)cccc2Cl)o1)N1CCN(c2ccccn2)CC1,3.36,-2.98,·,–,–,–
CC(=O)c1ccc(N2C(=O)C3C(C2=O)C(C(=O)c2ccc(Cl)cc2)N2CCCC32)cc1 (centres undefined),29.3,–,·,–,334,470
Nc1c(Cl)cc(-c2csc(N3CCCC3c3nc4cc(Cl)c(N5CCCCC5)cc4n3CCOCCO)n2)cc1Cl (centres undefined),·,·,·,–,·,·
CCc1nc(N2CCN(S(=O)(=O)c3ccc(Br)cc3)CC2)c2c(C)c(C)sc2n1,·,·,–,–,·,·
CCCn1nnnc1SCC(=O)NCc1ccc2c(c1)OCO2,3,–,–,–,–,–
NC(=O)C1=C[C@@H](c2csc3ccccc23)C[C@@H](OCCCCO)O1,·,·,·,–,·,·
COc1ccc(S(=O)(=O)N2CCOCC2)cc1NC(=O)c1cccc2c(=O)c(C)c(-c3ccccc3)oc12,·,·,–,·,·,·
CCCCOc1ncnc2c1[nH]c1ccc(F)cc12,5.42,–,–,–,–,–
CC1CCN(C(=O)C2CCC(CNS(=O)(=O)c3cccc4cccnc34)CC2)CC1 (centres undefined),–,–,·,·,·,·
O=C(NCCCN1CCOCC1)c1cc(-c2ccc(Br)cc2)on1,2.2,–,–,–,?,–
COCCNC(=O)c1c(N)n(CCC2=CCCCC2)c2nc3ccccc3nc12,6.2,–,–,–,–,–
COC(=O)C1=C[C@@H](C(=O)OC)[C@@H]2C3=C(C(=O)C2(C)C)[C@H](C)n2c(=O)n(-c4ccccc4)c(=O)n2[C@@H]3C1,·,·,·,–,·,·
CCOC(=O)N1CCC(NC(=O)c2cc3c(=O)n(C)c4ccccc4c3n2C)CC1,2.05,–,·,–,?,–
COC(=O)c1ccc2c(c1)N(Cc1ccccc1F)C(=O)c1ccccc1S2=O (centres undefined),4.89,–,·,–,?,–
CC1=C(C(=O)OCC2CCCO2)C(c2ccccc2)NC(=O)N1 (centres undefined),–,–,–,–,·,·
Cc1nc2ncnn2c(C)c1CCC(=O)NCCCN1CCN(c2cccc(Cl)c2)CC1,2.6,–,–,·,?,–
CCCCNC(=O)COc1ccccc1C(=O)c1cc(C#N)c(=O)n(CCOC)c1,·,·,–,·,·,·
C=CCC(NC(C)c1ccccc1)c1ccco1 (centres undefined),·,·,–,–,·,·
SMILES,M1 agonist,M1 antagonist,Pyk2 oligo antag,Cav3 T inh,M1 ag confirm,M4 agonist ctr
COc1ccc(NC(=O)N(Cc2cc3cc(OC)ccc3[nH]c2=O)CC2CCCO2)cc1 (centres undefined),4,–,–,–,?,-74
COc1cccc2c1OC1(C)CC2NC(=O)N1c1cccc(C(=O)Nc2ccc3c(c2)OCCO3)c1 (centres undefined),7.83,–,–,–,–,?
COc1ccc(-c2nnc3ccc(SCC(=O)N4CCCCC4)nn23)cc1OC,-3.5,–,·,–,–,–
Cc1nc2ccccc2c2oc(C(=O)N3CCN(C4CCCCC4)CC3)cc12,2.4,-3.2,·,–,?,–
COc1ccc(F)cc1CN1CCN(c2cc(C)nc3c4c(C)cc(C)nc4nn23)CC1,3.53,–,·,-7.75,?,–
COc1ccc(N(C(=O)Cn2nnc3ccccc32)C2(C(=O)NC3CCCC3)CCCCC2)cc1,·,·,–,–,·,·
COc1ccc(C2C(C#N)=C(N)Oc3cc(C)n(Cc4ccncc4)c(=O)c32)cc1 (centres undefined),–,–,–,–,·,·
COc1ccc2nc(N3CCCC3)c(C#N)cc2c1,92,–,–,-3.6,1016,1175
O=C(O)C1C2C=CC(C3CC23)C1C(=O)N1CCc2ccccc21 (centres undefined),·,·,–,–,·,·
Cc1ccnc2nc(C(=O)Nc3ccc4c(c3)OCO4)nn12,·,·,–,–,·,·
CCc1cc2cccc(C)c2nc1SCC(=O)N1CCN(C(=O)c2ccco2)CC1,2.45,–,–,·,–,–
Cc1ccc(S(=O)(=O)C/N=C(/NC(=S)N(c2ccccc2)c2ccccc2)c2ccccc2)cc1,·,·,–,–,·,·
Cc1occc1C(=O)NCc1cccc(CNC(=O)c2ccoc2C)c1,–,–,–,–,·,·
Oc1ccc(CNc2ccc(F)cc2)c2cccnc12,22,–,–,–,–,?
CC(=O)NCCCc1c[nH]c2ccc(Cl)cc12,–,–,–,–,·,·
CCc1cccc(NC(=O)C2CCCC2)c1,–,–,–,·,·,·
COc1ccc(N(C)S(=O)(=O)c2cccc3cccnc23)c(OC)c1,5.2,–,–,–,?,–
CCCC(=O)Nc1ccc(C(=O)NNC(=O)COc2ccc(Br)c(C)c2)cc1,·,·,–,·,·,·
CCc1cc2cc(C)cc(C)c2nc1SCC(=O)N1CCN(C(=O)c2ccco2)CC1,–,–,–,–,·,·
COc1cc(C(=O)NCc2nnc(SCC(=O)N3CCc4ccccc43)o2)cc(OC)c1OC,–,–,–,·,·,·
Cc1ccc2c(COn3nnc4ccc(S(=O)(=O)N(C)C)cc43)cc(=O)oc2c1C,21,–,·,–,–,–
CCOC(=O)N1CCC(NCCNC(=O)c2cccs2)CC1,28,-2.6,–,–,256,?
COc1ccc(-c2cc(C(=O)N3CCN(c4ccccn4)CC3)c3ccccc3n2)cc1,–,–,–,–,·,·
COc1cccc(C2C(C(N)=O)=C(C)Nc3nc(-c4ccccc4Cl)nn32)c1 (centres undefined),–,–,·,–,·,·
Cc1cc(C)n2nc(C(=O)Nc3ccc4c(c3)OCO4)nc2n1,4.5,–,–,–,?,–
SMILES,M1 agonist,M1 antagonist,Pyk2 oligo antag,Cav3 T inh,M1 ag confirm,M4 agonist ctr
CCCCn1c(SCC(=O)Nc2nnc(C)s2)nnc1-c1ccoc1C,3.24,–,–,–,?,–
CCc1nc2ccccc2n1CC(=O)N1CCN(S(=O)(=O)c2cccc(C(F)(F)F)c2)CC1,4.6,–,–,–,–,–
COC(=O)c1cc(OC)c(OC)cc1NC(=S)N1CCN(c2ccccc2)CC1,·,·,–,–,·,·
COC(=O)CSc1nnc(CSc2nc(C)cc(C)n2)n1Cc1ccco1,–,–,–,–,·,·
O=C(NCCC1=CCCCC1)C1COc2ccccc2O1 (centres undefined),·,·,–,–,·,·
COc1ccc2ccccc2c1/C=N/O,5.62,–,–,–,?,-70.6
COc1ccc(CNC(=O)C(C#N)c2nc3ccccc3nc2N2CCCC2)cc1 (centres undefined),165,-6.9,–,-7.3,373,562
Cc1cccc(-c2noc(CCC(=O)NCc3ccccc3)n2)c1,–,–,–,–,·,·

# High-throughput results deposited in PubChem BioAssay by several laboratories.
